Hit rate of the full screen: of about 290,000 compounds, about 3,100 (1.1%) were called active. Cut-off read from the data, not from the text of the source: active = inhibition above about 16% (passing the limit was not always enough); inactive = the rest. This excerpt belongs to a sample that is enriched for actives.
biological target: Neuropeptides B/W receptor type 1 (Homo sapiens) (UniProt P48145); assay: blockers of human neuropeptide B/W receptor 1 – cell-based, fluorescence, single concentration, primary screen (AID 1861); conditions: GPR7-expressing cells, fluorescence antagonist assay; at 4.4 µM; active compounds read high;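 note: cells stimulated with the agonist NPW; 0% = agonist with vehicle and 100% = vehicle without agonist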
Sequence (P48145 whole entry, looked up): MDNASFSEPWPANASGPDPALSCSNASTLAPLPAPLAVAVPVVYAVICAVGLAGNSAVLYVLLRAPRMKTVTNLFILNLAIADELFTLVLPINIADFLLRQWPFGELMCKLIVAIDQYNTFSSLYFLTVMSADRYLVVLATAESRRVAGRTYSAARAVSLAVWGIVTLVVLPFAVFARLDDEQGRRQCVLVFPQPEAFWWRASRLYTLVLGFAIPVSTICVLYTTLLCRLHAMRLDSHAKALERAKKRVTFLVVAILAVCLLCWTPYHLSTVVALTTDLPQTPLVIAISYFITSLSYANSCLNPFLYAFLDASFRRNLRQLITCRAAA

inhibition, active:
CCN1CCN(c2ccc([N+](=O)[O-])cc2C(=O)c2ccc(Cl)cc2)CC1 32.3%
O=C(NCCCN1CCOCC1)c1ccc2c(c1)N(Cc1cccc(F)c1)C(=O)c1ccccc1S2 24.4%
Cc1ccc(NC(=O)CN2C(=O)NC(C)(c3ccc(Cl)cc3)C2=O)c(Br)c1 (stereo not given) 22.3%
Cc1ccc(-c2nc(SCC(=O)Nc3ccccc3OC(F)F)c3c(C)c(C(=O)O)sc3n2)cc1 29.8%
CCN1CCN(c2c(Cl)cccc2NC(=O)c2ccc(Br)o2)CC1 23.7%

inhibition, inactive:
O=C(Cc1ccccn1)c1ccc(O)cc1O 1.18%
COc1cc(-c2nn3c(-c4cccc(C)c4)nnc3s2)cc(OC)c1OC 12.2%
COCc1ccc(C(=O)NC2CC(C)(C)Cc3c2cnn3-c2ccc(C)cc2)o1 (stereo not given) -0.16%
CN1CCN(CCNC(=O)Nc2ccc([N+](=O)[O-])cc2)CC1 1.21%
O=C(/C=C/c1cccc([N+](=O)[O-])c1)N1CCN(Cc2ccccc2)CC1 33.7%
CCOCCCN1C(=O)C2C(C(=O)Nc3ccc(OCC)cc3)C3C=CC2(O3)C1C(=O)NC1CCCCC1 (stereo not given) -12.8%
C=CCn1c(CNS(=O)(=O)c2ccc(Br)cc2)nnc1SC -2.9%
COc1ccc(-c2nnc3n2CCCCC3)cc1 1.65%
O=C(NCCc1ccccc1)C1CC1 -22.6%
CC(C(=O)NC1CCS(=O)(=O)C1)N1C(=O)/C(=C/c2ccc(Cl)cc2)SC1=S (stereo not given) 14.5%
COc1ccccc1CC(=O)NCCc1c[nH]c2ccccc12 -0.98%
CCc1ccc(N2CC(C(=O)N3CCCCCC3)CC2=O)cc1 (stereo not given) -4.17%
COc1ccccc1C(c1nnnn1C(C)(C)C)N1CCN(Cc2ccccc2)CC1 (stereo not given) 10.7%
Cc1ccc(NC(=O)C2CC(c3ccc(F)cc3)=NO2)cc1 (stereo not given) -5.41%
Cc1ccc(N(CC(=O)Nc2cccc(N(C)S(C)(=O)=O)c2)S(C)(=O)=O)cc1 -0.43%
Cc1cccc(NS(=O)(=O)c2ccc([N+](=O)[O-])cc2)n1 17.4%
CCOC(=O)C1=C(C)NC(SC)=NC1c1ccccc1 (stereo not given) -17%
O=C(NCCCNc1ccc([N+](=O)[O-])cc1Cl)c1ccccc1F 5.46%
CC(=O)Nc1cccc(Nc2nc(-c3cccs3)nc3ccccc23)c1 -8.63%
C[C@@H]1C[C@@H]2O[C@H]2/C=C\C=C\C(=O)Cc2c(Cl)c(O)cc(O)c2C(=O)O1 -17.8%

Reference: PubChem BioAssay AID1861 (The Scripps Research Institute Molecular Screening Center, 2009)
